Assay outcomes deposited in PubChem by several laboratories.
SENP6 block: inhibitors of human SENP6 protease. Recombinant SENP6 catalytic domain, aminoluciferin luminescence. inhibition, % at 10 µM. actives 1.8% (n = 330,000);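 active means inhibition above about 50% at the single tested dose, limit read from the data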;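 further: plate controls were DMSO wells with enzyme for no effect and DMSO wells lacking enzyme for full effect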
SENP8 block-1: inhibitors of human SENP8 protease; Q96LD8; recombinant SENP8, Nedd8 substrate fluorescence; inhibition, % at 20 µM; actives 0.64% (n = 360,000); AID 602440; in the data active means inhibition mostly above about 40%, no sharp cut-off; inactive means mostly below about 27%
Target sequence (Q96LD8 whole entry, looked up): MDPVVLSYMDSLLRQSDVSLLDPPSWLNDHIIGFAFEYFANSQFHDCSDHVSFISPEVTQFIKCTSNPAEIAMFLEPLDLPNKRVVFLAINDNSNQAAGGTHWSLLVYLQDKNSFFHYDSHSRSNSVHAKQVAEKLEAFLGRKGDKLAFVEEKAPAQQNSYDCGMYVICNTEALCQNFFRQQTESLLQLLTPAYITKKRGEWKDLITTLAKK
SENP7 block: SENP7 protease inhibition; recombinant SENP7, Z-RLRGG-aminoluciferin luminescence, 40 min; Q9BQF6; inhibition, % at 5 µM; actives 1.5% (n = 330,000);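 active means inhibition above about 50% at the single test dose, limit read from the data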;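 further: plate controls were DMSO with enzyme for no effect and no enzyme buffer wells for full effect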
Target sequence (Q9BQF6 706-1050 limits assumed): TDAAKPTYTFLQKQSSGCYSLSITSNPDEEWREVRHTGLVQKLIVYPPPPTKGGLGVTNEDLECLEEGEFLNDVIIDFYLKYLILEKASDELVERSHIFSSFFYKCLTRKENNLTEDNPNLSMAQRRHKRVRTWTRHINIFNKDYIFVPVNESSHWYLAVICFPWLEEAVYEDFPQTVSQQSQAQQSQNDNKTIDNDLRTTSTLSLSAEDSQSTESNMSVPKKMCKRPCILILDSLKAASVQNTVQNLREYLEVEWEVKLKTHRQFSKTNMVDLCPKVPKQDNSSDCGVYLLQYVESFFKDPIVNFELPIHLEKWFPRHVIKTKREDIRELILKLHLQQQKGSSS
SENP8 block-2: SENP8 protease inhibition; Q96LD8; purified SENP8, Z-RLRGG-aminoluciferin cleavage, luminescence; inhibition, % at 10 µM; actives 1.2% (n = 330,000); AID 2540; in the data active means inhibition above about 50%
Platelet DG rel: platelet dense granule release activity; human platelet-rich plasma, SFLLRN dense granule ATP release, luminescence; inhibition, %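 (compounds screened at 7.5 µM in platelet-rich plasma)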; actives 0.22% (n = 300,000); AID 1663;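 active means mean replicate score, as percent of positive control, at or above 50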
SENP8 conf: confirmation of human SENP8 protease inhibitors; shares compounds with SENP7 block; Recombinant SENP8, Z-RLRGG-aminoluciferin luminescence, 60 min; inhibition, % at 12.5 µM; actives 40% (n = 6,200); AID 488912;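 active means mean inhibition across replicates above about 50%, limit read from the data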
SENP6 confirm: human SENP6 inhibition, confirmed | shares compounds with SENP7 block | actives 58% (n = 6,200) | recombinant SENP6, Z-RLRGG-aminoluciferin luminescence | inhibition, % at 12.5 µM
SENP7 conf: human SENP7 inhibition, confirmed; actives 69% (n = 6,200); recombinant SENP7, Z-RLRGG-aminoluciferin luminescence, 40 min; shares compounds with SENP7 block; AID 488917; inhibition, % at 12.5 µM
Casp3 SENP sel: selectivity test for SENP inhibitors: human caspase-3 inhibition; shares compounds with SENP7 block; purified caspase-3, Z-DEVD-aminoluciferin luminescence, 60 min; inhibition, % at 12.5 µM; actives 60% (n = 6,200); AID 488918;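 active means mean inhibition above about 50%, limit read from the data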;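 further: plate controls were enzyme with DMSO for no effect and wells without caspase-3 for full effect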
Target sequence (P42574 28-227 limits assumed): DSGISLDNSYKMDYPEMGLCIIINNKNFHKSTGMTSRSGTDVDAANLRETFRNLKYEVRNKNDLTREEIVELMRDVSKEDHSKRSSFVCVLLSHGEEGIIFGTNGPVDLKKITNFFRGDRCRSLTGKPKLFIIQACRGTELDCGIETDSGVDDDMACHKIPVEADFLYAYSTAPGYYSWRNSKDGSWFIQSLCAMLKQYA
Luc interf: counter-screen for SENP inhibitors: luminescence interference | actives 39% (n = 6,200) | shares compounds with SENP7 block | inhibition, % at 12.5 µM | Pre-incubated SENP8/Z-RLRGG-aminoluciferin, luciferase luminescence interference;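 active means mean inhibition above about 50% when retested at one dose, limit read from the data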;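 further: plate controls were DMSO wells with completed reaction for no effect and substrate without enzyme for full effect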
* hit, by the source's call; i = inactive; u = inconclusive; x = no result shown. Shown are actives, neighbours in structure and some others; about 2.4% of the full set was active somewhere.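 How the source made its calls, unless noted: active means mean inhibition above about 50% in the one-dose retest (limit read from the data); inactive means the rest.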

SMILES | SENP6 block | SENP8 block-1 | SENP7 block | SENP8 block-2 | Platelet DG rel | SENP8 conf | SENP6 confirm | SENP7 conf | Casp3 SENP sel | Luc interf
Cc1ccc(OCc2nc(-c3cccs3)no2)c([N+](=O)[O-])c1 | -22.7 | 7.5 | 52.7* | 37.1 | -4.8 | 66.5* | 65.4* | 80.1* | 44.8 | 9.3
Nc1ccc2oc(-c3ccc4nc[nH]c4c3)nc2c1 | 67.1* | -321.1 | 58.1* | 30.3 | 25.3 | 53.9* | 55.1* | 86.2* | 79.6* | 50.1*
C/C(=N\NC(=O)COc1ccccc1)c1ccc(O)cc1 | -12.5 | 0.4 | -8.5 | -6.6 | 4.9 | x | x | x | x | x
COc1ccc(-c2cc(C(=O)Nc3cccc(O)c3)no2)cc1 | 97.4* | 12.0 | 98.8* | 92.6* | 32.1 | 93.0* | 94.0* | 100.8* | 95.3* | 56.8*
O=C(COC(=O)c1ccc(O)cc1)NCC1COc2ccccc2O1 (configuration not stated) | -5.2 | 6.5 | 7.0 | 0.8 | x | x | x | x | x | x
O=C1C(Cl)=C(Nc2ccccc2O)C(=O)N1c1ccccc1 | 51.6* | 19.0 | 26.8 | 14.1 | -0.2 | 41.7 | 38.1 | 65.7* | 60.1* | 50.8*
O=C(Nc1ccccc1)Nc1cccc2ccccc12 | 23.1 | -57.3 | 23.6 | 4.9 | 2.2 | x | x | x | x | x
Nc1ccc2oc(C3CCCCC3)nc2c1 | 13.2 | -87.1 | 7.5 | 0.3 | 10.7 | x | x | x | x | x
Cc1ccc(S(=O)(=O)Oc2cccc(/C=N/Nc3ccc(C(=O)O)cc3)c2)cc1 | -4.8 | -140.5 | 61.9* | 88.4* | -0.6 | 13.9 | 95.9* | 100.8* | 17.7 | 89.6*
CC(C)Cn1c(N)c(C(=O)CSc2ncnc3sc4c(c23)CCCC4)c(=O)n(C)c1=O | 7.7 | 4.6 | 5.8 | -3.0 | 1.0 | x | x | x | x | x
Cc1c(NC(=O)c2ccccc2NC(=O)c2ccccc2)cccc1C(=O)O | -26.1 | 9.4 | -4.7 | -12.5 | 3.7 | x | x | x | x | x
O=c1c2ccccc2nc2sc3ccccc3n12 | 78.7* | -74.0 | 87.4* | 74.3* | x | 57.6* | 56.5* | 69.7* | 72.5* | 30.9
O=C1c2ccccc2C(=O)C1c1ccnc2ccccc12 | 79.0* | 28.3 | 99.2* | 85.4* | 6.7 | 83.9* | 89.0* | 99.8* | 93.6* | 20.9
Cc1ccc(S(=O)(=O)N(C)C)cc1NC(=O)COC(=O)CCC1CCCCC1 | -5.8 | 15.8 | -5.2 | -7.4 | -3.9 | x | x | x | x | x
COc1ccc(C(=O)NN/C(=N/S(=O)(=O)c2ccc(C)cc2)c2ccccc2)cc1 | 87.7* | -152.0 | 78.3* | 54.0* | 15.1 | 68.7* | 64.3* | 88.3* | 69.9* | 72.7*
COc1ccc2c(c1)C(=O)N(c1ccc(C)cc1C)C(=O)C2 | 18.9 | 1.7 | -1.3 | -6.5 | 1.1 | x | x | x | x | x
O=C1NC(=O)/C(=C\c2ccc(Br)o2)S1 | 55.0* | -31.6 | 2.2 | 35.9 | 13.9 | 56.0* | 51.1* | 61.9* | 52.1* | 45.5
C=CCN1C(=O)c2ccc(C(=O)N3CCN(S(=O)(=O)c4cc(C)ccc4C)CC3)cc2C1=O | -2.5 | 4.4 | -2.8 | -13.6 | -25.0 | x | x | x | x | x
COC(=O)c1ccc(COc2ccc(/C=N/Nc3cccc(C(=O)O)c3)cc2)cc1 | 34.8 | -2.7 | 1.9 | 7.0 | 2.4 | x | x | x | x | x
COc1ccc(C(=O)c2[nH]c(N)c(C(=O)NCCc3c[nH]c4ccccc34)c2-c2ccc(C(F)(F)F)cc2)cc1 | x | -20.4 | x | x | x | x | x | x | x | x
CCCCN1C(=O)C(=Nc2cccc3cnccc23)c2ccccc21 | 87.0* | -398.3 | 81.4* | 10.7 | u | -9.6 | -3.3 | -7.2 | -1.9 | -7.2
Brc1ccc(-c2nc(-c3ccncc3)no2)cc1 | 7.3 | 21.8 | 73.0* | 12.7 | 0.0 | -9.1 | -1.5 | 19.2 | 23.4 | -0.6
CCc1ccn2cc(-c3cc(-c4ccccc4)no3)nc2c1 | 93.0* | -355.4 | 96.5* | 89.7* | 29.0 | 43.4 | 92.6* | 76.6* | 61.7* | 6.8
O=C(NC(=S)Nc1cc([N+](=O)[O-])ccc1O)c1ccc2c(c1)OCO2 | 90.4* | 20.8 | 81.4* | 89.1* | 12.3 | 93.1* | 93.6* | 97.0* | 86.8* | 77.3*
Cc1ccc(-c2nc3cc(C)c(Br)c(C)n3c2CC(C)(C)C)cc1 | x | 13.1 | x | x | x | x | x | x | x | x
SMILES | SENP6 block | SENP8 block-1 | SENP7 block | SENP8 block-2 | Platelet DG rel | SENP8 conf | SENP6 confirm | SENP7 conf | Casp3 SENP sel | Luc interf
Nc1ccc2nn(-c3ccccc3)nc2c1 | 74.5* | -409.7 | 43.3 | 65.7* | x | -5.0 | 65.0* | 81.7* | 62.2* | 31.1
COc1cccc(NC(=O)N2CCC(NC(=O)C(Cc3ccccc3F)NC(C)=O)CC2)c1 (configuration not stated) | -5.0 | -3.7 | -0.6 | 8.3 | -0.3 | x | x | x | x | x
Cc1ccc(C(=O)COC(=O)c2ccc(Cl)c(N)c2)s1 | 65.6* | -17.4 | 55.8* | 54.2* | x | 50.2* | 47.7 | 83.8* | 46.4 | 48.9
COc1cc(C=NNc2ccccc2)ccc1OC(=O)c1ccccc1 | x | 3.8 | x | x | x | x | x | x | x | x
COc1ccc(CNc2ccc3cn[nH]c3c2)c(OC)c1OC | 32.5 | -67.7 | 26.2 | 18.6 | 1.8 | x | x | x | x | x
Cc1ccccc1NS(=O)(=O)c1cccc(C(=O)Nc2cccc(C(=O)O)c2)c1 | 65.5* | 12.7 | 11.5 | 33.6 | 7.9 | 51.8* | 44.3 | 72.5* | 12.2 | 26.4
CCCc1cc(C(=O)Nc2ccc(F)c(Cl)c2)no1 | 92.9* | 11.5 | 92.6* | 90.4* | 6.1 | 91.5* | 92.7* | 99.6* | 89.1* | 82.2*
O=C(Nc1cccc(C(=O)N2CCOCC2)c1)c1ncn[nH]1 | -3.7 | 7.0 | 84.5* | 1.8 | -1.0 | 10.7 | 8.2 | 12.6 | 8.2 | 6.2
CCOc1ccc(NC(=O)CN(C)C(=O)C2CC(=O)N(CCc3ccccc3)C2)cc1OCC (configuration not stated) | -15.7 | -4.4 | -6.3 | -10.6 | -5.7 | x | x | x | x | x
O=C(N/C(=C\c1ccc(Cl)cc1)C(=O)N1CCOCC1)c1ccc([N+](=O)[O-])cc1 | -14.4 | 12.2 | -3.7 | -2.6 | -0.4 | x | x | x | x | x
O=C(COC(=O)c1cncc(Br)c1)NCc1cccs1 | -8.5 | -2.6 | 2.3 | 2.8 | x | x | x | x | x | x
COC(=O)c1ccc(NC(=O)c2ccccc2C(=O)Nc2ccc(C(=O)OC)cc2)cc1 | -6.5 | 17.5 | 2.4 | -2.5 | 0.1 | x | x | x | x | x
C=CCn1c(SCn2nnc3ccccc3c2=O)nc2scc(-c3cccs3)c2c1=O | -3.7 | 9.9 | 73.9* | -0.6 | 5.9 | 7.3 | 6.4 | 1.8 | 1.0 | 3.4
O=C(NN=C1CCCC1)c1n[nH]c2c1CCC2 | -2.9 | 9.8 | 8.1 | 2.8 | -3.0 | x | x | x | x | x
CCCC(=O)Nc1ccc(NC(=O)c2cccc(OC)c2)nc1 | 52.3* | 16.6 | 46.1 | 15.8 | 23.0 | 42.2 | 38.9 | 75.2* | 76.4* | 52.2*
COC(=O)CCc1c(C)c(C(=O)c2ccc(F)cc2)c2ccccn12 | -15.1 | 2.9 | -6.9 | 0.8 | 3.4 | x | x | x | x | x
Oc1cc(Br)ccc1C=Nc1ccc(N2CCCCC2)cc1 | 11.2 | 22.5 | 52.8* | 35.5 | 2.3 | 15.4 | 26.4 | 2.1 | 48.1 | -0.1
CN(C)c1ccc2c3c(ccc(N(C)C)c13)C(=O)OC2 | -22.3 | -2.4 | 1.7 | 0.6 | -8.6 | x | x | x | x | x
